According to paper PMC5540273 (PLoS ONE, 2017):

What was measured:
Conditions in all cases: concentration: 1 μM, replicates: in singlicate; n = 1
PIK3C2G = system: PIK3C2G
PIK3CA = system: PIK3CA
PIK3CB = system: PIK3CB
PIK3CD = system: PIK3CD
PIK3CG = system: PIK3CG
PIK4CB = system: T1, PIK4CB
T1 construct: gene PI4KB

PIKFYVE = system: PIKFYVE
PIM1 = system: PIM1
PIM2 = system: PIM2
PIM3 = system: PIM3
PIP5K1A = system: PIP5K1A
PIP5K1C = system: PIP5K1C
PIP5K2B = system: PIP5K2B
PIP5K2C = system: T2, PIP5K2C
T2 construct: gene PIP4K2C

PKAC-alpha = system: T3, PKAC-alpha
T3 construct: gene PRKACA

PKAC-beta = system: T4, PKAC-beta
T4 construct: gene PRKACB

PKMYT1 = system: PKMYT1
PKN1 = system: PKN1
PKN2 = system: PKN2
PLK1 = system: PLK1
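Also: KINOMEscan kinase panel screen.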

Compound	%Inh (PIK3C2G) [%]	%Inh (PIK3CA) [%]	%Inh (PIK3CB) [%]	%Inh (PIK3CD) [%]	%Inh (PIK3CG) [%]	%Inh (PIK4CB) [%]	%Inh (PIKFYVE) [%]	%Inh (PIM1) [%]	%Inh (PIM2) [%]	%Inh (PIM3) [%]	%Inh (PIP5K1A) [%]	%Inh (PIP5K1C) [%]	%Inh (PIP5K2B) [%]	%Inh (PIP5K2C) [%]	%Inh (PKAC-alpha) [%]	%Inh (PKAC-beta) [%]	%Inh (PKMYT1) [%]	%Inh (PKN1) [%]	%Inh (PKN2) [%]	%Inh (PLK1) [%]
CS(=O)(=O)c1cccc(CNc2nc(Nc3ccc4c(c3)CCC(=O)N4)ncc2C(F)(F)F)c1	9	0	3	0	0	0	28	10	0	32	61	58	59	69	0	0	0	49	2	0
COc1cccc2c(-c3ccncc3)c(-c3ccc(F)cc3)nn12 [GW468513]	0	0	0	11	0	0	0	9	0	0	0	64	6	26	23	31	0	6	0	0
COc1ccc(NC(=O)c2ccoc2)cc1-c1ccc(C(=O)NCC2CC2)cc1 [GW810437]	0	9	24	0	12	20	31	0	12	0	7	0	0	0	15	15	0	0	0	50
CNc1nccc(-c2ccc3c(N)n[nH]c3c2)n1 [GSK2206003]	1	0	0	0	17	0	0	18	0	13	54	60	32	35	23	4	4	0	0	6
N#Cc1cnc2cc(-c3cnc(CNCCN4CCOCC4)s3)ccc2c1Nc1ccc(Oc2ccccc2)cc1 [GW664114]	0	0	0	7	0	11	100	11	0	8	25	34	31	41	0	0	0	13	0	0
Nc1ncnc2scc(-c3ccc(NC(=O)Cc4cc(F)ccc4F)cc3)c12.O=C(O)C(F)(F)F [SB-731254-M]	13	0	0	0	23	22	0	0	0	19	0	0	0	0	13	15	23	4	26	9
COc1cccc(C2=C(Nc3cccc(O)c3)C(=O)NC2=O)c1 [SB-390771]	0	0	0	0	0	10	0	26	0	0	0	39	14	38	0	0	9	100	0	0
O=C1NC(=O)C(c2ccccc2Cl)=C1Nc1cccc(Cl)c1 [SB-342409]	0	0	0	0	0	0	0	0	0	0	11	15	13	5	0	0	27	100	0	0
CSc1ccc(NC2=C(c3ccc(Cl)cc3)C(=O)NC2=O)cc1 [SB-317658]	15	0	24	54	0	27	0	1	0	12	0	0	43	0	16	16	10	7	9	4
Cc1ccc(Nc2ccnc(Nc3ccc(C)c(F)c3)n2)cc1O.Cl [GW582868]	0	0	0	11	0	8	24	52	0	0	27	47	5	70	0	0	0	23	0	0
COc1cc(Nc2nccc(N3CCC(NC(=O)Nc4ccc5c(c4)OCO5)C3)n2)cc(OC)c1OC (stereo not drawn) [GSK1379766]	0	3	0	50	13	80	10	0	0	0	19	56	0	92.3	0	0	0	35	0	2
Cc1ccc(O)cc1Nc1ccnc2cc(-c3ccc(CN4CCCCC4)o3)ccc12 [GW557777]	16	0	0	0	0	0	0	0	2	7	0	0	0	0	5	0	0	0	0	0
O=C(Nc1n[nH]c2nc(-c3cccc(O)c3)ccc12)C1CC1 [SB-711805]	16	0	0	0	17	12	15	11	81	10	32	98	8	0	3	0	0	0	24	0
Cl.Cl.NCC(NC(=O)c1cc(-c2cccnc2)c(-c2ccnc3[nH]ccc23)s1)c1ccccc1 (stereo not drawn) [GSK1323434]	0	0	0	2	0	0	59	16	0	0	29	80	10	65	95.7	91.2	10	0	0	2
O=C(O)C(F)(F)F.O=c1[nH]ccc2nc(N[C@@H]3CCNC3)nc(Nc3ccc4c(c3)S(=O)(=O)CC4)c12 [GSK2181306]	23	9	100	34	86	0	0	89	96.6	99	57	84	84	76	24	43	16	0	71	31
CN(C)c1ncnc2nc[nH]c12 [SKF-31736]	0	13	0	0	8	1	21	5	0	8	0	0	0	10	0	0	4	0	1	12
NCCC(NC(=O)c1cc(Br)c(-c2ccnc3[nH]ccc23)s1)c1ccccc1.O=C(O)C(F)(F)F.O=C(O)C(F)(F)F (stereo not drawn) [GSK1307810]	0	0	6	7	2	8	9	66	95.5	45	82	81	0	57	99.4	99.6	0	50	87	0
Cc1ccc(O)cc1Nc1ccnc2ccc(C(C)(C)C)cc12 [GW856805]	39	13	40	56	22	47	18	37	5	18	0	0	0	0	43	0	14	0	14	63
Nc1cccc(-c2ccc3c(N)n[nH]c3c2)c1 [GSK2193613]	0	0	40	2	0	0	0	11	0	0	0	28	0	16	0	4	8	0	0	0
Cc1cccc(Nc2nc(NCCN)ncc2C(N)=O)c1 [GSK1292139]	0	0	0	2	2	22	0	28	35	58	50	83	15	20	0	0	7	18	29	6
CN(C)CCNS(=O)(=O)c1ccc(-c2ccnc3[nH]ccc23)cc1 [GSK977620]	0	0	0	9	8	0	0	1	0	0	8	32	0	0	98.4	97.7	14	9	56	0
